Measured values as given in the supplement of paper PMC6555819.

Legend:
Test in all cases: PBM binding z-score (relative to random genomic background probes); higher = stronger binding; sequences stand for … in GC…GCGATTGACAGCGTAGAATGAAGG
[1] = tested on: FXR:RXRa (NR concentration 270 nM, RXRa partner concentration 90 nM)
In short: (§1)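 Binding z-scores take random background probes as their reference. They come from custom Agilent 4×180K protein-binding microarrays incubated 1 h with ligand-free nuclear receptor dimers, with antibodies against each partner (one per run) detecting binding. Scanned fluorescence was regression-normalized.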

[2] = tested on: LXRa:RXRa (NR concentration 270 nM, RXRa partner concentration 90 nM)
In short: as §1

[3] = tested on: LXRa homodimer (NR concentration 270 nM)
In short: as §1

[4] = tested on: LXRb:RXRa (NR concentration 270 nM, RXRa partner concentration 90 nM)
In short: as §1

[5] = tested on: LXRb homodimer (NR concentration 270 nM)
In short: as §1

[6] = tested on: PPARa:RXRa (NR concentration 270 nM, RXRa partner concentration 90 nM)
In short: as §1

[7] = tested on: PPARg:RXRa (NR concentration 180 nM, RXRa partner concentration 90 nM)
In short: as §1

[8] = tested on: PPARg:RXRa 270nM:90nM, anti-RXR (NR concentration 270 nM, RXRa partner concentration 90 nM)
In short: as §1

[9] = tested on: PPARg:RXRa 30nM:10nM, anti-RXR (NR concentration 30 nM, RXRa partner concentration 10 nM)
In short: as §1

[10] = tested on: PPARg:RXRa 90nM:30nM, anti-RXR (NR concentration 90 nM, RXRa partner concentration 30 nM)
In short: as §1

[11] = tested on: PPARg:RXRa DBDmut IVT, anti-RXR (DBD mutation: RXRa K156A/R161A, NR concentration 270 nM, RXRa partner concentration 90 nM)
In short: as §1

[12] = tested on: PPARg:RXRa IVT, anti-PPARg (NR concentration 270 nM, RXRa partner concentration 90 nM)
In short: as §1

[13] = tested on: PPARg DBDmut:RXRa IVT, anti-PPARg (DBD mutation: PPARg1 K132A/R137A, NR concentration 270 nM, RXRa partner concentration 90 nM)
In short: as §1

[14] = tested on: PPARg DBDmut IVT, anti-PPARg (DBD mutation: PPARg1 K132A/R137A, NR concentration 270 nM)
In short: as §1

[15] = tested on: PPARg homodimer (NR concentration 180 nM)
In short: as §1

[16] = tested on: PXR:RXRa (NR concentration 270 nM, RXRa partner concentration 90 nM)
In short: as §1

[17] = tested on: PXR homodimer (NR concentration 270 nM)
In short: as §1

[18] = tested on: RARa:RXR (NR concentration 270 nM, RXRa partner concentration 90 nM)
In short: as §1

[19] = tested on: RARa homodimer (NR concentration 270 nM)
In short: as §1

[20] = tested on: RARb:RXRa (NR concentration 270 nM, RXRa partner concentration 90 nM)
In short: as §1

Sequence	PBM binding z-score [1]	PBM binding z-score [2]	PBM binding z-score [3]	PBM binding z-score [4]	PBM binding z-score [5]	PBM binding z-score [6]	PBM binding z-score [7]	PBM binding z-score [8]	PBM binding z-score [9]	PBM binding z-score [10]	PBM binding z-score [11]	PBM binding z-score [12]	PBM binding z-score [13]	PBM binding z-score [14]	PBM binding z-score [15]	PBM binding z-score [16]	PBM binding z-score [17]	PBM binding z-score [18]	PBM binding z-score [19]	PBM binding z-score [20]
CCTCACGGGTCACGAGGTTATAGCACGACGAGCG	6.54	4.19	0.232	3.64	-0.109	5.59	6.23	5.68	2.34	4.25	1.87	3.65	0.599	-0.0554	3.5	4.4	0.143	5.63	0.537	4.43
GCTTACGGGTCAAAGGTTATAGAATGAATAGAAT	7.46	6.03	0.9	5.71	0.667	7	11.4	9.46	10.1	10.7	4.71	5.44	1.37	1.09	1.73	6.07	0.466	8.42	0.715	4.59
CCGACTTGGGCATAAGGTTACCATAAGCCAGCCC	0.141	1.54	-0.195	0.516	-1.29	0.631	0.738	0.712	-0.372	0.427	-0.117	-0.425	-0.991	-1.38	0.34	0.211	-0.364	0.822	-0.32	0.922
TCTTGTAGATCAATAGAGGTTCAGAAAGTGCGCT	0.408	0.78	-0.0503	0.293	-0.193	0.663	-0.13	1.35	2.81	2.47	1.62	0.382	0.0591	1.1	-0.371	1.06	0.746	0.485	0.189	0.0734
AGAATGAGGTTATACGTAGATCAGGGAAGAAAGT	2.37	1.99	0.0175	1.7	0.71	3.18	2.1	2.02	0.854	1.48	4.01	1.92	0.956	1.16	0.9	1.2	0.682	1.82	0.738	1.54
AGTCAAAGTTCACTATGTAACGTAAGATTCAGCT	4.61	4.75	2.99	3.02	1.03	3.85	5.87	5.38	2.49	4.66	0.152	2.39	1.02	0.578	1.55	3.59	1.72	2.7	0.755	4.57
GCCAGCAGGCCATTTGGGTCACTCAATGACGGGC	0.0652	-0.0507	-0.664	-0.289	-1.29	1.02	0.451	0.16	-0.483	-0.357	0.295	1.48	-0.593	-1.66	-0.218	0.499	0.123	0.783	-1.21	1.49
